DENV2 CPE rescue = inhibitors of DENV2 cytopathic effect, primary screen, cell-based, plate reader, single concentration; AID 651640, 2012; 350,000 tested, 1.7% active; DENV2-infected cells, cytopathic effect rescue; CPE inhibition, % at 9.99 µM; in the data active = CPE inhibition above about 20%, passing the limit was not always enough; tested in BHK-21 cells;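 note: 0% = median of neutral control wells and 100% = median of positive control wells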
AF4-AF9 inh = inhibitors of AF4 peptide binding to AF9, primary screen, biochemical, AlphaScreen, biotin-AF4 peptide, FLAG-AF9, single point. Protein AF-9 (Homo sapiens), P42568. inhibition, % at 10 µM. 350,000 tested, 0.47% active;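 active = every replicate reaching a set inhibition limit, whatever the replicate mean, cut at about 25% in these data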;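 note: 0% = plate neutral control median and 100% = total signal loss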
RAD52 anneal inh = RAD52 DNA annealing inhibitors, primary screen, biochemical, FRET, single point, set 2 | AID 651710, 2012 | recombinant RAD52 DNA annealing, FRET fluorescence | inhibition, % at 18.7 µM | 360,000 tested, 0.46% active;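 active = every replicate showing at least 50% inhibition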
dFosB act = activators of delta FosB homodimer, primary screen, biochemical, fluorescence polarization, TAMRA-CDK5 oligo, single point. 340,000 tested, 0.99% active. activation, % at 25 µM. Protein FosB (Mus musculus), P13346. purified delta FosB; percent of positive-control signal above neutral wells;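 active = mean activation above about 17%, with every replicate also reaching it, limit read from the data, passing the limit was not always enough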
GSIS activator = GLuc luminescence reporter in INS-1E cells, primary screen for activators of glucose-dependent secretion of insulin | INS-1E GLuc reporter insulin secretion, 2-3 h | activation, % at 16.6 µM | 370,000 tested, 0.61% active;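 active = lowest replicate activation of at least 40%, so every replicate reaches that level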;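 note: 0% = median of neutral control wells and 100% = median of IBMX positive control wells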
RAD54 inh = inhibitors of human RAD54 branch migration, primary screen, biochemical, fluorescence, single point; DNA repair and recombination protein RAD54-like (Homo sapiens), Q92698; RAD54 Holliday junction branch migration, FAM/BHQ fluorescence; inhibition, % at 10.4 µM; 360,000 tested, 0.14% active;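 active = mean normalized replicate activity at least 40 and at least half of replicates scoring 40 or more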;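 note: 0% = median of neutral control wells and 100% = median of positive control wells; inhibitors cause a drop in the FAM fluorescence signal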
The depositor's hits bear a star. An excerpt weighted towards active compounds, which were near 3.1% of everything screened.

CCOC(=O)[C@]12CCCC=C1N(CCC1=CCCCC1)C(=O)[C@H](CC(=O)NCc1cccc3ccccc13)C2 was read as DENV2 CPE rescue 22*, RAD52 anneal inh -10 and GSIS activator -29.
For O=C(Cc1cccc(NC(=O)C2CCCN(C(=O)C3CCCCC3)C2)c1)Nc1ccc(C(=O)N2CCOCC2)cc1 (stereo unspecified) the results were DENV2 CPE rescue 24*, AF4-AF9 inh -2, RAD52 anneal inh -5, dFosB act 1, GSIS activator -5 and RAD54 inh 13.
Screening CCOc1cc(N2CCOCC2)c(OCC)cc1NC(=O)COC(=O)c1cc2ccccc2cc1O returned dFosB act -1, GSIS activator 141* and RAD54 inh -9.
For C[C@@H]1CN([C@@H](C)CO)C(=O)Cc2cc(NS(=O)(=O)c3ccccc3)ccc2O[C@H]1CN(C)C(=O)Nc1ccc(F)cc1 the results were DENV2 CPE rescue 36*, AF4-AF9 inh 0, RAD52 anneal inh 21, GSIS activator -12 and RAD54 inh -5.
For Cc1ccc(C(=O)OCC(=O)Nc2ccccc2Cl)c(O)c1 the results were DENV2 CPE rescue -5, AF4-AF9 inh 0, RAD52 anneal inh -5, dFosB act -3 and GSIS activator 16.
Screening COc1ccc(S(=O)(=O)Nc2cccc3c2O[C@@H](CN(C)Cc2ccc(C(F)(F)F)cc2)[C@@H](C)CN([C@@H](C)CO)C3=O)cc1 returned DENV2 CPE rescue 3, AF4-AF9 inh 4, RAD52 anneal inh 4, GSIS activator -17 and RAD54 inh -6.
For Cc1ccc(S(=O)(=O)Nc2ccc(NC(=O)c3cccs3)cc2)cc1 the results were DENV2 CPE rescue -4, AF4-AF9 inh -2, RAD52 anneal inh -20, dFosB act 5 and GSIS activator -11.
For COc1ccc(CN(C)C[C@@H]2OCCCC[C@@H](C)Oc3ccc(NS(=O)(=O)c4cn(C)cn4)cc3C(=O)N([C@H](C)CO)C[C@@H]2C)cc1 the results were DENV2 CPE rescue 61*, AF4-AF9 inh -6, RAD52 anneal inh 19, GSIS activator 47 and RAD54 inh 3.
For COc1ccc(Cl)cc1N(C(=O)c1ccco1)C(C(=O)NC1CCCC1)c1ccncc1 (stereo unspecified) the results were DENV2 CPE rescue 3, AF4-AF9 inh -3, RAD52 anneal inh -4, dFosB act -6, GSIS activator -12 and RAD54 inh -1.
`C[C@H]1CN([C@@H](C)CO)S(=O)(=O)c2ccc(C#Cc3ccccc3)cc2O[C@H]1CN(C)C(=O)CN(C)C` gave DENV2 CPE rescue -2, AF4-AF9 inh 18, RAD52 anneal inh 70*, GSIS activator 37 and RAD54 inh 10.
`COc1ccc(CNC(N)=O)cc1OC` gave dFosB act -1 and RAD54 inh 0.
Cc1c(C(=O)OC(C)C)sc(N)c1C(=O)OC(C)C was read as DENV2 CPE rescue 48*, AF4-AF9 inh -2, RAD52 anneal inh -15 and dFosB act -3.
For CCCNC(=O)C[C@H]1CC[C@H]2[C@@H](COc3ccc(NC(=O)COC)cc3C(=O)N2C)O1 the results were DENV2 CPE rescue -4, GSIS activator 3 and RAD54 inh -13.
`CCN1CCSc2ccc(C(=O)NCc3ccccc3C)cc21` gave DENV2 CPE rescue 6, AF4-AF9 inh 49*, RAD52 anneal inh -16, dFosB act -4, GSIS activator -13 and RAD54 inh 15.
`N#C[C@@H]1[C@H](c2ccc(-c3cccc(F)c3)cc2)[C@@H](CO)N1c1nc(-c2ccccc2)cs1` gave DENV2 CPE rescue -3 and GSIS activator -7.
`CCC(=O)N(C)C[C@@H]1Oc2ncc(-c3ccc(C#N)cc3)cc2C(=O)N([C@H](C)CO)C[C@@H]1C` gave DENV2 CPE rescue 70*, AF4-AF9 inh -2, RAD52 anneal inh -10, GSIS activator 11 and RAD54 inh 6.
